NOD2 RIPK2 PPI = blocks binding of human NOD2 to RIPK2; O43353; CHO BLA complementation NOD2-RIPK2, CCF4 ratio; inhibition, % at 4.98 µM; 360,000 tested, 0.38% active; in the data active means inhibition above about 21%;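 further: 0% = vehicle only and 100% = reference blocker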
Target sequence (O43353 whole entry, looked up): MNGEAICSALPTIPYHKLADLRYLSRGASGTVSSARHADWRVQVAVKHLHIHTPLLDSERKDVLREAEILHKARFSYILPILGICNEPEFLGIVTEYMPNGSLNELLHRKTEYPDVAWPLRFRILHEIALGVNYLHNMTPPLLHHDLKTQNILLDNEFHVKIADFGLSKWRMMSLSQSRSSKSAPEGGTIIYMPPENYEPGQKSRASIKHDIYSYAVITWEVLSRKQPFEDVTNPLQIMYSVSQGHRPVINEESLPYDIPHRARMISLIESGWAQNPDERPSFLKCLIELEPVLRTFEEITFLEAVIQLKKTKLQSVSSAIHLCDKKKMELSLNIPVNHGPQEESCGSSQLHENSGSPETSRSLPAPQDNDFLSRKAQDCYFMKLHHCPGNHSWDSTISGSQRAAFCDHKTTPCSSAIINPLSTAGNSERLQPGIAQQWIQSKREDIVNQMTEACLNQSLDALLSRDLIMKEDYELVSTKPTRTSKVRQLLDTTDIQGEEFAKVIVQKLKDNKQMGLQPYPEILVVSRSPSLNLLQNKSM
TLR4 MyD88 comp = TLR4-MyD88 interaction inhibition in cells; inhibition, % at 8.4 µM; HeLa CL3-4 TLR4/MyD88 BLA complementation, FRET ratio; O00206+Q99836; 200,000 tested, 0.18% active; AID 861; in the data active means inhibition above about 25%;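 further: 0% = vehicle and 100% = reference inhibitor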
HSF1 inhib = HSF1 inhibition. NIH3T3-HGL HSE-luciferase, MG132-induced, luminescence 8 h; stronger effect = lower value. 300,000 tested, 0.77% active. activity change, negative = inhibition, % at 7.5 µM (by protocol);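 active means more than half of replicate wells show activity change below -50%, luminescence cut by over half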;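 further: luciferase reports HSF-1 transcriptional activity via heat shock element; 0% = median of DMSO wells and -100% = zero luminescence signal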
HSF1 activator = increases HSF-1 driven luciferase reporter signal. NIH3T3-HGL HSF-1 luciferase reporter, MG132, 8 h; 100% = twice DMSO control signal. activation, % at 9 µM. 300,000 tested, 1.7% active. AID 504408;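 active means mean replicate activation of at least 50% with a set share of replicates each reaching 50%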;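 further: 0% = median of the neutral control wells and 100% = twice that signal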
TLR9-MyD88 block = blocks human TLR9 binding to MyD88; Q9NR96+Q99836; CHO BLA complementation TLR9-MyD88, CCF4 FRET ratio; inhibition, % at 4.98 µM; 340,000 tested, 0.21% active;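 active means inhibition above the mean over all tested compounds plus 3 SD, cut at about 21% in these data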;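 further: 0% = DMSO only wells and 100% = clavulanate BLA inhibitor control wells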
Active calls of the source: *; u = inconclusive; x = not tested or not shown. Compounds with a hit are over-represented: about 2.4% of the library has one in this group of screens.

SMILES | NOD2 RIPK2 PPI | TLR4 MyD88 comp | HSF1 inhib | HSF1 activator | TLR9-MyD88 block
Cc1ccc(C(=O)NC2CCCN(c3ccc(C(F)(F)F)cn3)C2)cn1 (stereo not drawn) | 3 | x | 12 | 54* | -5
CCOc1ccc(CNC(=O)CCS(=O)(=O)Cc2ccccc2C)cc1OC | 3 | 0 | x | x | -8
COc1ccc(S(=O)(=O)Nc2cc3c4c(oc3c3ccccc23)CC(C)(C)CC4=O)cc1 | -2 | -5 | 11 | 32 | 12
CCc1ccc(NC(=O)Cn2nnc(C(=O)NCc3ccco3)c2N)cc1 | -6 | x | -1 | 18 | -3
COc1ccccc1C(=O)Nc1nc2cc3c(cc2s1)OCCO3 | 1 | -6 | -3 | 1 | 8
CC(C)(C)c1cccc(/C=N/O)c1O | 4 | 7 | 21 | 66* | -3
O=C(CSc1ccccc1)N1CCc2ccccc21 | -1 | -7 | 43 | 59* | 13
CCCCCCCCCn1c2c(c(=N)c3c1CCC3)CCCC2 | 24* | 17 | 0 | -2 | x
O=C(COC(=O)/C=C/c1cccc(Br)c1)NC1CCCCCC1 | -9 | x | x | x | 2
O=C(NCCc1c[nH]c2ccccc12)C(=O)c1c[nH]c2ccccc12 | -19 | x | 8 | 32 | 16
CC(=O)c1ccc(NC(=O)Nc2cccc(Cl)c2)cc1 | 6 | -10 | 36 | 67* | 2
CCOC(=O)c1c(NC(=O)CSC(=S)N(C)C)sc(C)c1C | -22 | -1 | 48 | 85* | -5
O=C(O)c1cccc(Cn2c(Cl)c(/C=N/NC(=O)c3ccc(O)cc3)sc2=O)c1 | -3 | x | 5 | 19 | 7
O=C(Oc1c(-c2ccccc2Cl)oc2ccccc2c1=O)c1ccc(Cl)cc1 | 2 | 12 | -54* | -65 | 2
Cc1ccc(CC(C)(O)CC(C)(O)Cc2ccc(C)cc2)cc1 (stereo not drawn) | 1 | x | x | x | 3
O=C(NNC(=S)NCc1ccccc1)c1ccccc1OC(F)F | -4 | -10 | -2 | -9 | 2
COC(=O)c1ccc(CNC(=O)COC(=O)COc2ccc(OC)cc2)cc1 | 0 | 6 | -68* | -73 | -6
COC1=CC(=O)C=C(OC)C1=O | 22* | x | x | x | 15
COc1cc(/C=C(/C#N)C(=O)c2c(C)[nH]c3ccccc23)ccc1OCC#N | 7 | x | 42 | 68* | -5
Cc1ccc(S(=O)(=O)N2CCN(C(=O)COC(=O)Cc3cccc(C(F)(F)F)c3)CC2)c(C)c1 | 2 | x | 0 | -7 | 2
CCn1nnc(NC(=O)c2cccnc2Cl)n1 | -1 | -9 | -2 | 16 | 2
COc1cccc(NC(=O)C2(C)CCN2C(=O)Cc2ccc(C(C)C)cc2)c1 (stereo not drawn) | 7 | x | x | x | x
Cc1cc(NC(=O)CSc2nc3c(cc2C#N)CCC3)no1 | 1 | x | 55 | 84* | 5
CN(C)c1ccc(CNC(=O)c2ccc(CNc3c(N4CCCCC4)c(=O)c3=O)cc2)cc1 | -8 | -10 | 30 | 61* | 7
C/C(CCc1oc2c(Br)cc(Br)cc2c1-c1ccc(C)o1)=N\O | -2 | 13 | 40 | 80* | -4
SMILES | NOD2 RIPK2 PPI | TLR4 MyD88 comp | HSF1 inhib | HSF1 activator | TLR9-MyD88 block
COc1cccc(CN(C)C(=O)c2ccc(S(=O)(=O)Nc3ccccc3C)cc2)c1OC | -16 | x | x | x | -8
COc1ccc2[nH]c3c(=O)n(CCCN4CCOCC4)cnc3c2c1 | -5 | x | -63* | -70 | 2
O=C(NCCC1CCCCN1S(=O)(=O)c1ccc(F)cc1)C(=O)Nc1ccccc1F (stereo not drawn) | 2 | x | -67* | -75 | 1
O=C(Nc1ccc2c(c1)OCCO2)c1cccc(Br)c1 | -3 | x | 22 | 57* | 2
Cc1ccc(S(=O)(=O)N(CC(=O)N(C(C)C)C(C)C)C(=O)N2CCN(C)CC2)cc1 | -16 | x | -1 | 2 | -4
CC(Oc1ccccc1Cl)C(=O)Nc1ccc(S(=O)(=O)Nc2nccs2)cc1 (stereo not drawn) | -17 | x | 1 | 3 | -7
Cc1cccc(C=NOCCc2ccccc2)n1 | 2 | x | x | x | -8
O=c1[nH]c(SCc2ccc(Cl)cc2)nc2ccccc12 | 7 | 4 | 28 | 66* | -7
O=C(COc1ccc(Cl)cc1Cl)NCc1ccco1 | 2 | -4 | x | x | 9
O=C(CN1CC(=O)Oc2ccccc21)OCC(=O)c1ccccc1 | 1 | 12 | 38 | u | 3
O=c1c(/C=N\NS(=O)(=O)c2ccccc2)coc2ccc(Cl)cc12 | -12 | x | -75* | -79 | -7
CCNC(=O)C1(C)CCCCN1Cc1ccc(C#N)cc1 (stereo not drawn) | -2 | x | x | x | x
COc1cccc(Nc2ncnc3sc(C)cc23)c1 | -13 | x | 33 | 69* | -1
O=C(Nc1nnc(C2CC2)s1)c1cncc(Br)c1 | 12 | x | x | x | 2
Cc1ccccc1Nc1nc(N)nc(COC(=O)c2ccc(O)cc2)n1 | -12 | 8 | 1 | 5 | 8
C=C1C(=O)C=C2CN(C(=O)c3ccccc3)[C@@](Cc3ccc(F)cc3)(C(=O)OC)[C@@H]12 | 48* | -8 | 40 | u | 9
COc1cc(/C=C2\CC/C(=C\c3cc(OC)c(OC)c(OC)c3)C2=O)cc(OC)c1OC | 2 | -4 | 12 | 28 | -2
O=c1cc(CSc2ccc(Cl)cc2)nc(-c2ccccn2)[nH]1 | -8 | x | 124 | 136* | 12
O=C(Cc1ccccc1)Nc1cc(Cl)ccc1Sc1ccccc1 | 9 | 8 | 29 | 58* | 11
O=C(COc1ccc(Cl)cc1Cl)NCCN1CCCC1 | -3 | x | x | x | 4
Cc1ccc(O)c(NC(=O)C2CCCCC2)c1 | -4 | x | 68 | 68* | -4
CC(=O)/C(=N/Nc1ccccc1)Sc1nnc(CCc2ccccc2)n1-c1ccccc1 | 7 | 3 | 1 | 13 | 0
Cc1cccc(C)c1NC(=O)COC(=O)c1cccc2c1C(=O)c1ccccc1C2=O | 2 | 4 | 30 | 82* | 10
N/C(=N\OC(=O)c1cccs1)c1ccc(Cl)cc1 | -17 | x | 16 | 60* | x
O=S(=O)(Nc1cccnc1)c1cccc(C(F)(F)F)c1 | -1 | -1 | -1 | 2 | -6
CC(=O)Nc1ccc(S(=O)(=O)Nc2nc3ccccc3nc2N2CCc3ccccc3C2)cc1 | -2 | 4 | 18 | 32 | -6
CC(C)(C)C(=O)CSc1ncnc2c1cnn2-c1ccccc1 | -13 | x | 9 | 22 | x
O=C(O)C1CCN(C(=O)CSc2nc3ccccc3s2)CC1 | -17 | 7 | -6 | 1 | -4
O=c1ccc2ccc(Oc3ccc([N+](=O)[O-])cc3[N+](=O)[O-])cc2o1 | x | 6 | 33 | 68* | x
